# Results taken from the supplement of paper PMC8728848.
# Only a selection was taken, and the strongest signals are over-represented in it overall.
# Columns and labels:
# Assay in all cases: glycan array binding signal (z-score within array); higher = stronger binding
# Details in all cases: glycan notation: IUPAC condensed, linker removed
# [1] = target: GlcNAc(b1-2)[GlcNAc(b1-4)]Man(a1-3)[GlcNAc(b1-4)][GlcNAc(b1-2)[GlcNAc(b1-6)]Man(a1-6)]Man(b1-4)GlcNAc(b1-4)[Fuc(a1-6)]GlcNAc
# How it was run: (§1)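 Glycan array data came from 3228 arrays in the Consortium for Functional Glycomics database, and only arrays with an available protein sequence were kept. Glycan names were put into IUPAC-condensed notation, and columns mapping to the same glycan were averaged. The binding signal is a within-array Z-score, averaged across arrays of one protein sequence run at different concentrations or buffers and across linkers. A negative Z-score can be read as non-binding.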
# [2] = target: GlcNAc(b1-2)[GlcNAc(b1-6)]Man(a1-6)[GlcNAc(b1-2)Man(a1-3)]Man(b1-4)GlcNAc(b1-4)GlcNAc
# How it was run: as §1
# [3] = target: GlcNAc(b1-3)Gal(b1-3)GalNAc
# How it was run: as §1
# [4] = target: GlcNAc(b1-3)Gal(b1-4)GlcNAc(b1-3)Gal(b1-4)GlcNAc(b1-3)Gal(b1-4)GlcNAc(b1-3)Gal(b1-4)GlcNAc(b1-2)Man(a1-3)[GlcNAc(b1-3)Gal(b1-4)GlcNAc(b1-3)Gal(b1-4)GlcNAc(b1-3)Gal(b1-4)GlcNAc(b1-3)Gal(b1-4)GlcNAc(b1-2)Man(a1-6)]Man(b1-4)GlcNAc(b1-4)[Fuc(a1-6)]GlcNAc
# How it was run: as §1
# [5] = target: GlcNAc(b1-3)Gal(b1-4)GlcNAc(b1-3)Gal(b1-4)GlcNAc(b1-3)Gal(b1-4)GlcNAc(b1-3)Gal(b1-4)GlcNAc(b1-2)[GlcNAc(b1-3)Gal(b1-4)GlcNAc(b1-3)Gal(b1-4)GlcNAc(b1-3)Gal(b1-4)GlcNAc(b1-3)Gal(b1-4)GlcNAc(b1-6)]Man(a1-6)[GlcNAc(b1-3)Gal(b1-4)GlcNAc(b1-3)Gal(b1-4)GlcNAc(b1-3)Gal(b1-4)GlcNAc(b1-3)Gal(b1-4)GlcNAc(b1-2)Man(a1-3)]Man(b1-4)GlcNAc(b1-4)[Fuc(a1-6)]GlcNAc
# How it was run: as §1
# [6] = target: GlcNAc(b1-3)Gal(b1-4)GlcNAc(b1-6)[GlcNAc(b1-3)]Gal(b1-4)GlcNAc
# How it was run: as §1
# [7] = target: GlcNAc(b1-3)Man
# How it was run: as §1
# [8] = target: GlcNAc(b1-4)GlcNAc(b1-4)GlcNAc(b1-4)GlcNAc(b1-4)GlcNAc(b1-4)GlcNAc
# How it was run: as §1
# [9] = target: GlcNAc6S(b1-3)Gal(b1-4)GlcNAc
# How it was run: as §1
# [10] = target: Kdn(a2-6)Gal(b1-4)GlcNAc
# How it was run: as §1
# [11] = target: Man(a1-3)[Man(a1-6)]Man(a1-6)[Man(a1-3)]Man
# How it was run: as §1
# [12] = target: Man(b1-4)GlcNAc
# How it was run: as §1
# [13] = target: Neu5Ac(a2-3)Gal(b1-3)GalNAc(b1-4)[Neu5Ac(a2-3)]Gal(b1-4)Glc
# How it was run: as §1
# [14] = target: Neu5Ac(a2-3)Gal(b1-3)GlcNAc(b1-2)Man(a1-3)[Neu5Ac(a2-3)Gal(b1-3)GlcNAc(b1-2)Man(a1-6)]Man(b1-4)GlcNAc(b1-4)GlcNAc
# How it was run: as §1
# [15] = target: Neu5Ac(a2-3)Gal(b1-4)GlcNAc(b1-2)[Neu5Ac(a2-3)Gal(b1-4)GlcNAc(b1-6)]Man(a1-6)[Neu5Ac(a2-3)Gal(b1-4)GlcNAc(b1-2)Man(a1-3)]Man(b1-4)GlcNAc(b1-4)GlcNAc
# How it was run: as §1
# [16] = target: Neu5Ac(a2-3)Gal(b1-4)GlcNAc(b1-3)Gal(b1-4)GlcNAc(b1-3)Gal(b1-4)GlcNAc
# How it was run: as §1
# [17] = target: Neu5Ac(a2-3)Gal(b1-4)GlcNAc(b1-3)Gal(b1-4)GlcNAc(b1-3)[Neu5Ac(a2-3)Gal(b1-4)GlcNAc(b1-3)Gal(b1-4)GlcNAc(b1-6)]GalNAc
# How it was run: as §1
# [18] = target: Neu5Ac(a2-3)Gal(b1-4)GlcNAc(b1-6)GalNAc
# How it was run: as §1
# [19] = target: Neu5Ac(a2-6)Gal(b1-4)GlcNAc(b1-2)Man(a1-3)[Neu5Ac(a2-6)Gal(b1-4)GlcNAc(b1-2)Man(a1-6)]Man(b1-4)GlcNAc(b1-4)GlcNAc
# How it was run: as §1
# [20] = target: Neu5Ac(a2-6)Gal(b1-4)GlcNAc(b1-2)[Neu5Ac(a2-6)Gal(b1-4)GlcNAc(b1-4)]Man(a1-3)[GlcNAc(b1-4)][Neu5Ac(a2-6)Gal(b1-4)GlcNAc(b1-2)[Neu5Ac(a2-6)Gal(b1-4)GlcNAc(b1-6)]Man(a1-6)]Man(b1-4)GlcNAc(b1-4)GlcNAc
# How it was run: as §1
# [21] = target: Neu5Ac(a2-6)Gal(b1-4)GlcNAc(b1-6)GalNAc
# How it was run: as §1
# [22] = target: Neu5Ac(a2-6)Gal(b1-4)GlcNAc(b1-6)[Gal(b1-3)GlcNAc(b1-3)]Gal(b1-4)Glc
# How it was run: as §1
# [23] = target: Neu5Ac(a2-6)GalNAc(b1-4)GlcNAc6S
# How it was run: as §1
# [24] = target: Neu5Ac(a2-8)Neu5Ac(a2-8)Neu5Ac
# How it was run: as §1
# [25] = target: Neu5Gc(a2-3)Gal(b1-3)[Fuc(a1-4)]GlcNAc
# How it was run: as §1
# [26] = target: Neu5Gc(b2-6)Gal(b1-4)GlcNAc
# How it was run: as §1
binder,measurement,setting,value
CvGal2 (Crassostrea virginica) (protein) MGSSHHHHHHSSGLVPRGSHMRIREAGKRKDTTKVYQIPDGLFPGQQVMLRGRVPWGSKSFSINFSATPRMGEGDILFHLNPRPSEGVCIRNALLNGSWGAEEKWQPYFPFDDGRSFSVKIEVTNDAFRTFVNGRPFVDFLHRTDFRAGKYLTLREGAEYYDVIFQSKPNIPLTTAIHNGMRIGKTIRIRGMCTAQDGFAINFNDNRNNIYFHFNARPAQRTVVRNSYFGSWGNEETAISKEFPFYPFLYFYASFVCMEDKFAVYVNDEHFIDFAHRGNPNNISVLQIKGSVNVLDTECLEPMGEDAMTEVDSGLENGDLFVLNGLMTERGKTFAVNFLNGFTENDDIALHFNPRKSTGEVVLNSRYGGAWQSEEKVALPGVFWSNRPLQVKVETKRNKFKIYVNGVDLAKYKIRGNVEDVHAVQVKGDVFLLETLLLKRLMKPVWERLTGGIRPGTWVTLQGTPKKNWQQFVVNFALDDTLDGDIAFHFNVRRGARQVVRNHRQSGAWGREETVTPFFAFDSEATFEIVFFVKEEKFLIYFNGKLFFEFVHRVPVERITHIYMDGDCNFYEPEVVI,glycan array binding signal (z-score),[1],-0.32
same,glycan array binding signal (z-score),[2],-0.338
same,glycan array binding signal (z-score),[3],-0.316
same,glycan array binding signal (z-score),[4],-0.163
same,glycan array binding signal (z-score),[5],0.428
same,glycan array binding signal (z-score),[6],-0.345
same,glycan array binding signal (z-score),[7],-0.33
same,glycan array binding signal (z-score),[8],-0.345
same,glycan array binding signal (z-score),[9],-0.328
same,glycan array binding signal (z-score),[10],-0.329
same,glycan array binding signal (z-score),[11],-0.325
same,glycan array binding signal (z-score),[12],-0.333
same,glycan array binding signal (z-score),[13],-0.328
same,glycan array binding signal (z-score),[14],-0.338
same,glycan array binding signal (z-score),[15],-0.325
same,glycan array binding signal (z-score),[16],-0.337
same,glycan array binding signal (z-score),[17],-0.323
same,glycan array binding signal (z-score),[18],-0.339
same,glycan array binding signal (z-score),[19],-0.305
same,glycan array binding signal (z-score),[20],-0.336
same,glycan array binding signal (z-score),[21],-0.339
same,glycan array binding signal (z-score),[22],-0.133
same,glycan array binding signal (z-score),[23],-0.331
same,glycan array binding signal (z-score),[24],-0.335
same,glycan array binding signal (z-score),[25],-0.338
same,glycan array binding signal (z-score),[26],-0.336
